SMILES strings stand for the structures. Structures can show the parent of a compound that is named as a salt.

For this test, the system named is NCI-H1688. Nature of the test: inhibition of cell viability relative to untreated control (fraction); higher = stronger growth inhibition, active = 0.5 or more. As to conditions: 30 µM; 24 h. An outline of the steps: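 NCI-H1688 small cell lung cancer cells were seeded at 3 × 10^3 cells/well in 96-well plates and treated 24 h later with a natural compound library (TargetMol) at 30 µM for 24 h, at 37°C with 5% CO2. Viability was read in triplicate with Cell Counting Kit-8 as absorbance at 450 nm. Inhibition of cell viability is expressed as a fraction, derived from viability normalised to the untreated control.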
On to `OC[C@H]1O[C@@H](Oc2cc(O)cc(/C=C/c3ccc(O)cc3)c2)[C@H](O)[C@@H](O)[C@@H]1O` [Piceid], for which the “inhibition of cell viability” value was 0.175 (inactive).

Take `O=c1c(O)c(-c2cc(O)c(O)c(O)c2)oc2cc(O)cc(O)c12` [Myricetin]: the “inhibition of cell viability” value was 0.0201 (inactive).

Regarding `C=C1C[C@@]23CC[C@H]4[C@@](C)(CCC[C@@]4(C)C(=O)O[C@@H]4O[C@H](CO)[C@@H](O)[C@H](O)[C@H]4O)[C@@H]2CC[C@]1(O[C@@H]1O[C@H](CO)[C@@H](O)[C@H](O)[C@H]1O[C@@H]1O[C@H](CO)[C@@H](O)[C@H](O)[C@H]1O)C3` [Stevioside], the “inhibition of cell viability” value was -0.031 (inactive).

As to `CCNC(=O)CC[C@H](N)C(=O)O` [L-Theanine], the “inhibition of cell viability” value was -0.151 (inactive).

Take `CCCCCCCCCCCCCCCC(=O)O` [Palmitic acid]: the “inhibition of cell viability” value was 0.0796 (inactive).

On to `CCCCCCCCCCCCCCCCCCCCCCCCCCCCCCO`, for which the “inhibition of cell viability” value was 0.22 (inactive).

Take `C=CCc1ccc(O)c(-c2cc(CC=C)ccc2O)c1` [Magnolol]: the “inhibition of cell viability” value is -0.288 (inactive).

As for `CC(/C=C/C=C(\C)C(=O)O[C@@H]1O[C@H](CO[C@@H]2O[C@H](CO)[C@@H](O)[C@H](O)[C@H]2O)[C@@H](O)[C@H](O)[C@H]1O)=C\C=C\C=C(C)\C=C\C=C(/C)C(=O)O[C@@H]1O[C@H](CO[C@@H]2O[C@H](CO)[C@@H](O)[C@H](O)[C@H]2O)[C@@H](O)[C@H](O)[C@H]1O` [Crocin], the “inhibition of cell viability” value is 0.267 (inactive).

Take `C[C@]12CC[C@@H]3c4ccc(O)cc4CC[C@H]3[C@@H]1CCC2=O` [Aquacrine]: the “inhibition of cell viability” value is 0.0269 (inactive).

With `COc1cc2c(c(OC)c1OC)-c1c(cc(OC)c(OC)c1OC)CC(C)C(C)C2` (stereo not drawn) [Schizandrin A], the “inhibition of cell viability” value is -0.0474 (inactive).

Regarding `OC[C@@H](O)[C@@H](O[C@H]1O[C@H](CO)[C@@H](O)[C@H](O)[C@H]1O)[C@H](O)[C@@H](O)CO` [Maltitol], the “inhibition of cell viability” value is 0.0233 (inactive).

For `Oc1cc(O)c2c(c1)O[C@H](c1ccc(O)c(O)c1)[C@@H](O)C2` [(+)-Catechin Hydrate], the “inhibition of cell viability” value is 0.159 (inactive).

As to `c1ccc2c(Cc3c[nH]c4ccccc34)c[nH]c2c1` [3,3'-Diindolylmethane], the “inhibition of cell viability” value is 0.12 (inactive).

For the molecule `C[C@H](CCC(=O)NCC(=O)O)[C@H]1CC[C@H]2[C@@H]3[C@H](O)C[C@@H]4C[C@H](O)CC[C@]4(C)[C@H]3C[C@H](O)[C@]12C` [Glycocholic acid], the “inhibition of cell viability” value is -0.11 (inactive).

Turning to `O=c1c(-c2ccc(O)cc2)coc2cc(O[C@@H]3O[C@H](CO)[C@@H](O)[C@H](O)[C@H]3O)ccc12` [Daidzin], the “inhibition of cell viability” value is -0.0211 (inactive).

Turning to `NC(=O)NCCC[C@H](N)C(=O)O` [Citrulline], the “inhibition of cell viability” value is -0.126 (inactive).

`c1coc(CNc2ncnc3[nH]cnc23)c1` [Kinetin]: the “inhibition of cell viability” value is 0.00365 (inactive).

As for `C[C@@H]1O[C@@H](OC[C@H]2O[C@@H](Oc3c(-c4ccc(OCCO)c(OCCO)c4)oc4cc(OCCO)cc(O)c4c3=O)[C@H](O)[C@@H](O)[C@@H]2O)[C@H](O)[C@H](O)[C@H]1O` [Troxerutin], the “inhibition of cell viability” value is -0.145 (inactive).

Turning to `NCCCC(=O)O` [4-Aminobutyric acid], the “inhibition of cell viability” value was -0.231 (inactive).

On to `COc1ccc2c(c1OC)C(=O)O[C@@H]2[C@H]1c2c(cc3c(c2OC)OCO3)CCN1C` [Noscapine hydrochloride], for which the “inhibition of cell viability” value is 0.323 (inactive).

Take `C=C(C)[C@H]1CC=C(C)CC1` [(R)-(+)-Limonene]: the “inhibition of cell viability” value is 0.281 (inactive).

With `N[C@@H](Cc1cc(I)c(Oc2cc(I)c(O)c(I)c2)c(I)c1)C(=O)O` [L-Thyroxine], the “inhibition of cell viability” value was 0.22 (inactive).

For `CC1=C(/C=C/C(C)=C/C=C/C(C)=C/C(=O)O)C(C)(C)CCC1` [Tretinoin], the “inhibition of cell viability” value is 0.00396 (inactive).

In the case of `C[C@]12CC[C@@H]3c4ccc(O)cc4CC[C@H]3[C@@H]1CC[C@@H]2O` [Estradiol], the “inhibition of cell viability” value was 0.296 (inactive).

On to `C[C@@H]1O[C@@H](Oc2c(-c3ccc(O)c(O)c3)oc3cc(O)cc(O)c3c2=O)[C@H](O)[C@H](O)[C@H]1O` [Quercitrin], for which the “inhibition of cell viability” value was 0.325 (inactive).

Turning to `COc1cc([C@@H]2c3cc4c(cc3[C@@H](O[C@@H]3O[C@@H]5CO[C@@H](C)O[C@H]5[C@H](O)[C@H]3O)[C@H]3COC(=O)[C@H]23)OCO4)cc(OC)c1O` [Etoposide], the “inhibition of cell viability” value is 0.664 (active).

As for `OC[C@@H](O)[C@H](O)[C@@H](O)CO` [Xylitol], the “inhibition of cell viability” value is 0.015 (inactive).

With `CC[C@H](C)C(=O)O[C@H]1CCC=C2C=C[C@H](C)[C@H](CC[C@@H]3C[C@@H](O)CC(=O)O3)[C@H]21` [Mevastatin], the “inhibition of cell viability” value was 0.86 (active).

`C[N+](C)(C)CC(=O)O` [Betaine hydrochloride]: the “inhibition of cell viability” value was -0.247 (inactive).

For the molecule `COc1ccc([C@@H]2OC[C@H]3[C@@H]2CO[C@@H]3c2ccc(O[C@@H]3O[C@H](CO)[C@@H](O)[C@H](O)[C@H]3O)c(OC)c2)cc1OC` [Forsythin], the “inhibition of cell viability” value was -0.0217 (inactive).

As to `O=c1cc(-c2ccc(O)c(O)c2)oc2cc(O[C@@H]3O[C@H](CO)[C@@H](O)[C@H](O)[C@H]3O)cc(O)c12` [Cynaroside], the “inhibition of cell viability” value was 0.705 (active).

`CC1(C)CC[C@]2(C(=O)O[C@@H]3O[C@H](CO[C@@H]4O[C@H](CO)[C@@H](O)[C@H](O)[C@H]4O)[C@@H](O)[C@H](O)[C@H]3O)CC[C@]3(C)C(=CC[C@@H]4[C@@]5(C)CC[C@H](O[C@@H]6OC[C@H](O)[C@H](O)[C@H]6O)[C@@](C)(CO)[C@@H]5CC[C@]43C)[C@@H]2C1` [Asperosaponin Ⅵ]: the “inhibition of cell viability” value was 0.0344 (inactive).

Take `CC(C)CCC[C@@H](C)[C@H]1CC[C@H]2[C@@H]3CC[C@H]4CC(=O)CC[C@]4(C)[C@H]3CC[C@]12C` [5alpha-Cholestan-3-one]: the “inhibition of cell viability” value is -0.0937 (inactive).

For `CC(C)CCC[C@@H](C)[C@H]1CC[C@H]2[C@@H]3CC=C4C[C@@H](O)CC[C@]4(C)[C@H]3CC[C@]12C` [Cholesterol], the “inhibition of cell viability” value was -0.0392 (inactive).

Consider `C=C1C[C@]23C[C@@]1(O)CC[C@H]2[C@@]12C=C[C@H](O)[C@@](C)(C(=O)O1)[C@H]2[C@@H]3C(=O)O` [Gibberellic acid], for which the “inhibition of cell viability” value was 0.0962 (inactive).

`OC[C@@H](O)[C@@H](O)[C@H](O)[C@H](O)CO` [D-Mannitol]: the “inhibition of cell viability” value was -0.179 (inactive).

`COc1ccc(-c2cc(=O)c3c(O)c(OC)c(O)cc3o2)cc1OC` [Eupatilin]: the “inhibition of cell viability” value is 0.345 (inactive).

Consider `C=C[C@H]1CN2CC[C@H]1C[C@H]2[C@H](O)c1ccnc2ccc(OC)cc12` [Quinine], for which the “inhibition of cell viability” value is 0.162 (inactive).

The values above are taken from the supplement of paper PMC11634586.
